# The full list was thinned out, with hits kept by preference.
# Methyltransferases: Primary Screen for Target Class Profiling of Small Molecule Inhibitors of Methyltransferases; purified enzyme, MTase-Glo SAH luminescence; hits give low values; 3.9% of 25,000 active; calls only at 40 µM; AID 1745853, 2022; call rule not given here
#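 Each enzyme was reacted with SAM and its substrate, with compounds tested once at 40 uM; SAH formed was read by MTase-Glo luminescence.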
# Active calls of the source: *; i = inactive; + = active, no number. % is set by controls: 0 for no effect and ±100 for the full control effect.
SMILES,Methyltransferases
CC1(CO)CC[C@]2(C(=O)O[C@@H]3O[C@H](CO)[C@@H](O)[C@H](O)[C@H]3O)CC[C@]3(C)C(=CCC4[C@@]5(C)C[C@H](O)[C@H](O[C@@H]6OC[C@@H](O)[C@H](O)[C@H]6O)[C@@](C)(CO)C5CC[C@]43C)C2C1 (stereo partly specified),+
CC(=O)c1ccc(O[C@@H]2O[C@H](CO)[C@@H](O)[C@H](O)[C@H]2O)cc1,i
COCCCN1C(=O)c2ccccc2CC1(C)C(=O)NC1CCCCCCC1 (stereo unspecified),i
COc1cc2c(NC3CCN(C(C)C)CC3)nc(N3CCC(F)(F)CC3)nc2cc1OCCCN1CCCC1,+
CC(C)C(=O)OC[C@H]1O[C@H](O[C@H]2O[C@H](CO)[C@@H](O)[C@H](O)[C@H]2O)[C@H](O)[C@@H](O)[C@@H]1O,i
COC(=O)c1cc2n(n1)CC(C)(C(=O)NC1CCC(C)CC1)N(c1ccc(C)cc1Cl)C2=O (stereo unspecified),i
COc1ccc(OC)c(CN2CCC3(CC2)Nc2ccccc2NC3=O)c1,i
COC(C)(C)CCn1nc(Nc2c(C)cccc2C)c2cnc(Nc3ccc(OCCN4CCCC4)c(F)c3)nc21,+
CCn1cc(-c2ccnc3[nH]c(-c4cccc(CN(C)C)c4)cc23)c(-c2ccc(NC(=O)N(C)C)cc2)n1,+
CCC(C)NC(=O)c1ccc2c(=O)n(CC(C)C)c3nn(CC(=O)N(C)c4ccccc4)c(=O)n3c2c1 (stereo unspecified),i
COc1ccc(C(=O)Cn2nc3n(CC(C)C)c(=O)c4ccc(C(=O)NC(C)C)cc4n3c2=O)cc1,i
COc1ccccc1CN1C(=O)c2c(-n3cccc3)c3ccccc3n2CC1(C)C(=O)NC1CCCC1 (stereo unspecified),i
Nc1nc(F)nc2c1ncn2[C@@H]1O[C@H](CO)[C@@H](O)[C@@H]1O,i
CCOC(=O)c1ccc(N2C(=O)Cn3cccc3C2C(=O)NC2CCCCC2C)cc1 (stereo unspecified),i
O=C(CCc1nnc2n(Cc3ccc(Cl)cc3)c(=O)c3ccccc3n12)NCCN1CCCC1,+
C=C(C)C(=O)OC1[C@@H]2C(=C)C(=O)O[C@@H]2C[C@@H](C)[C@@H]2C=CC(=O)[C@@]12C (stereo partly specified),i
COc1cccc(-c2cc(-c3cccs3)nc3c(C)noc23)c1,i
Cc1ccc(NC(=O)CSc2nnc3n(CC(C)C)c(=O)c4cc(F)ccc4n23)cc1,i
CC(C)NC(=O)CSc1nnc2n(CCc3ccccc3)c(=O)c3ccccc3n12,i
COc1ccc(-c2cnc3n[nH]c(-c4ccccc4C)c3n2)cn1,i
O=C(CCc1nnc2n(Cc3ccccc3)c(=O)c3ccccc3n12)N1CCN(C2CCCCC2)CC1,i
CCN1c2cc(C(=O)NCCc3ccccc3)ccc2C(=O)N2CCCCC21 (stereo unspecified),i
CC(C)OCCCn1c(=O)c2ccccc2n2c(=O)n(Cc3ccc(F)cc3)nc12,i
O=C1N[C@@H]2CCN(C(=O)c3ccc(-c4ccccc4)cc3)[C@@H]2C(=O)N1Cc1ccccc1,i
CCc1cc2c(cc3n2CC(C)(C(=O)NC2CCC(C)CC2)N(Cc2ccc(OC)cc2)C3=O)s1 (stereo unspecified),i
SMILES,Methyltransferases
CCCCN1C(=O)CSc2c(c3ccccc3n2C)C1C(=O)NCCC(C)C (stereo unspecified),i
CCOCCCNC(=O)c1cc2n(n1)CC(C)(C(=O)NC1CCCC1)N(CC)C2=O (stereo unspecified),i
Oc1ccc(/C=C/c2cc(O)cc(O)c2)cc1,i
O=c1cc(N2CCOCC2)oc2c(NCC3CCOCC3)nccc12,i
COc1cccc(Cn2nc3n(Cc4ccccc4)c(=O)c4ccccc4n3c2=O)c1,i
CCOC(=O)c1cc2n(n1)CC(C)(C(=O)NC1CCC(C)CC1)N(c1ccccc1OC)C2=O (stereo unspecified),i
CCOCCCNC(=O)CCc1nnc2n(Cc3ccc(F)cc3)c(=O)c3ccccc3n12,i
COc1ccc(OC)c2c1cc1n2CC(C)(C(=O)NC2CCCCCC2)N(Cc2cccnc2)C1=O (stereo unspecified),i
CCCN1C(=O)c2c(C(=O)OC)ncn2CC1(C)C(=O)NCc1ccccc1 (stereo unspecified),i
O=S(=O)(NCCn1c(-c2ccncc2)nc2ccccc21)c1ccc(Cl)cc1,i
NC[C@H]1O[C@@H](n2cnc3c(N)ncnc32)[C@H](O)[C@@H]1O,+
COC(=O)c1ncn2c1C(=O)N(CCC1=CCCCC1)C(C)(C(=O)NCc1ccccc1)C2 (stereo unspecified),i
CN(C)[C@@H]1CCc2[nH]c3ccc(NC(=O)c4ccc(F)cc4)cc3c2C1,+
Cc1ccc(C(N)=O)cc1Nc1nccc(-c2cn(C(C)C)c3cnccc23)n1,+
Brc1c(Br)c(Br)c2[nH]cnc2c1Br,+
COc1ccc(OC)c2c1cc1n2CC(C)(C(=O)NC2CCCCC2)N(CCc2ccccc2)C1=O (stereo unspecified),i
O=C(CSc1nnc2n(Cc3ccccc3)c(=O)c3ccccc3n12)Nc1ccc(F)cc1,i
Cc1nn2c(SCC(=O)Nc3cccc(Cl)c3)nnc2[nH]c1=O,i
CN1CCc2cc(NC(=O)Nc3cccnc3)ccc21,i
CC(=O)Nc1ccc(CN2CC3(Cc4ccccc4NC3=O)C2)cc1,i
CC1(C)CC[C@]2(C(=O)O[C@@H]3O[C@H](CO)[C@@H](O)[C@H](O)[C@H]3O)CC[C@]3(C)C(=CCC4[C@@]5(C)C[C@@H](O)[C@H](O)C(C)(C)C5CC[C@]43C)C2[C@@H]1O (stereo partly specified),+
CC1CCC(NC(=O)Cn2c(=O)oc3cc(S(=O)(=O)NC4CCCC4)ccc32)CC1 (stereo unspecified),i
CCc1ccc(N2C(=O)c3cc4occc4n3CC2(C)C(=O)NC2CCCCC2)cc1 (stereo unspecified),i
CN(C)Cc1nnc(C2CC(NC(=O)Cc3c(F)cccc3Cl)C2)n1C (stereo unspecified),i
Cn1cc(-c2cnn3c(N)c(Br)c([C@@H]4CCCNC4)nc23)cn1,+
SMILES,Methyltransferases
Cc1cccc(N2C(=O)c3cc4sccc4n3CC2(C)C(=O)NC2CCCCC2C)c1C (stereo unspecified),i
CCOC(=O)c1cc2n(n1)CC(C)(C(=O)NCCC(C)C)N(Cc1ccc(CC)cc1)C2=O (stereo unspecified),i
Cc1c(O)cc(O)c2c(=O)c(O)c(-c3ccc(O)c(O)c3)oc12,+
COc1ccccc1N1C(=O)c2cc3ccccc3n2CC1(C)C(=O)NC1CCCC1 (stereo unspecified),i
C[S+](CC[C@H](N)C(=O)[O-])C[C@H]1O[C@@H](n2cnc3c(N)ncnc32)[C@H](O)[C@@H]1O (stereo partly specified),i
COc1ccc(Cn2c(=O)c3ccccc3n3c(-c4ccc(F)c(F)c4)nnc23)cc1,i
O=C1N(Cc2ccc(F)c(F)c2)CCCC12CCN(c1nc3ccccc3o1)C2 (stereo unspecified),i

# Source: PubChem BioAssay
